In PubChem BioAssay (NCATS):
Inconclusive results are not listed. Calls of active or inactive are those of the source. Calls come from the whole dose curve; as a rule, active = well fitted curve in the direction sought with a large enough effect; inconclusive = small, poorly fitted or top-dose-only effect, or another doubt; inactive = no such curve, though single readings can be large; an effect the other way counts as inactive or inconclusive.

How the values were obtained:
[1] = molecular target: Glutathione peroxidase 1 (Homo sapiens) (UniProt P07203); assay: Primary qHTS Assay for Inhibitors of Recombinant Selenoprotein Glutathione Peroxidase 1 (GPX1) (AID 1845191); note: nearly all actives have a fitted effect of over 65% in size
Sequence of Glutathione peroxidase 1 (Homo sapiens) (P07203 whole entry, looked up): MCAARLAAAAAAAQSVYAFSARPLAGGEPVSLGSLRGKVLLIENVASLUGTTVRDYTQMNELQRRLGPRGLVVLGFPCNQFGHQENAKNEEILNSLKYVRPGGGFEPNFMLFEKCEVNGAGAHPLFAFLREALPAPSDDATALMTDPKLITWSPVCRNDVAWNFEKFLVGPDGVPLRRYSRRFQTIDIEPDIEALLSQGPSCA
Procedure, shortened: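 GR-coupled readout: NADPH consumption tracked by fluorescence, ex 340/em 450 nm, at t=0 and after 15 min at RT. Final mix 10 nM GPX1, 1 mM GSH, 0.5 mM CHP, 0.5 mM NADPH, 100 nM GR, 0.01% BSA, following 30 min enzyme–compound preincubation.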

[2] = molecular target: Phospholipid hydroperoxide glutathione peroxidase GPX4 (Homo sapiens) (UniProt P36969); assay: Primary qHTS Assay for Inhibitors of Recombinant Selenoprotein Glutathione Peroxidase 4 (GPX4) (AID 1845192); note: nearly all actives have a fitted effect of over 65% in size
Sequence of Phospholipid hydroperoxide glutathione peroxidase GPX4 (Homo sapiens) (P36969 whole entry, looked up): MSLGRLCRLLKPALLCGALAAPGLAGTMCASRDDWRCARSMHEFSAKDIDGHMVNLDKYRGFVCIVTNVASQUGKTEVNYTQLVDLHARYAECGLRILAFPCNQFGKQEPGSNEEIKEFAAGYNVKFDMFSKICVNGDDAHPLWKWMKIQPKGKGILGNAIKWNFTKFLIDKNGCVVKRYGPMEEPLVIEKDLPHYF
Procedure, shortened: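 Steps: GPX4 plus compound, 30 min RT; add GR/GSH/NADPH master mix; start with cumene hydroperoxide; read 340/450 nm fluorescence at 0 and 15 min. Finals were 200 nM GPX4, 1 mM GSH, 0.5 mM CHP, 0.5 mM NADPH, 100 nM GR.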

[3] = molecular target: Luciferin 4-monooxygenase (Photinus pyralis) (UniProt P08659); assay: Primary firefly luciferase (FLuc) qHTS assay for identification of artifact compounds. (AID 1845220); note: nearly all actives have a fitted effect of over 60% in size
Procedure, shortened: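 D-luciferin and ATP (10 uM each, final) in Tris acetate buffer pH 7.6 were incubated with compounds for 15 min at room temperature. The reaction was started with 10 nM Photinus pyralis luciferase and luminescence read after 5 min. Percent inhibition was fitted to a 4-parameter Hill equation.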

[4] = Primary fluorescence-based thiol-reactive (MSTI) qHTS assay for identification of artifact compounds. (AID 1845221); note: nearly all actives have a fitted effect of over 65% in size; note: potency is the fitted concentration of half-maximal effect
Procedure, shortened: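 In PBS pH 7.4 with 2% DMSO, each compound met 4 uM MSTI for one hour at ambient temperature, shielded from light, before fluorescence detection.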

[5] = tested on: Nanoluciferase (engineered Oplophorus gracilirostris luciferase); assay: Primary Nanoluciferase (NLuc) qHTS assay for identification of artifact compounds. (AID 1845222); note: potency is the fitted concentration of half-maximal effect
Procedure, shortened: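 Diluted conditioned medium from NLuc-expressing S16 cells treated with compounds for 15 min at room temperature, then Nano-Glo substrate added; luminescence read after 5 min. Percent inhibition versus no-enzyme and DMSO controls fitted to 4-parameter Hill equation.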

[6] = Primary redox qHTS assay for identification of artifact compounds. (AID 1845223)
Procedure, shortened: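 Redox-cycling detection via DTT (250 uM final) oxidation coupled to Amplex Red (25 uM)/HRP (250 mU/mL) in HBSS. 15 min preincubation plus 30 min after DTT, room temperature. Ex/Em 525/598 nm; 4-parameter Hill fit against DMSO and 10 uM DA3003.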

Measured: Potency

C=C1C(=O)O[C@@H]2[C@H]3C(C)=CC(=O)C3=C(C)[C@@H](OC(=O)/C(C)=C\C)[C@H](O)[C@@H]12
inactive: [1] | [2] | [3] | [4] | [6]
active: [5] 9.31 µM

CCC(CC)(NC(=O)C(C)C)C(=O)N[C@@H](CCCN=C(N)N)C(=O)NC1(C(=O)NC(c2ccc(F)cc2)c2ccc(F)cc2)CCCC1
inactive: [1] | [2] | [3] | [4] | [5] | [6]

CCCC(CCC)C(=O)NCc1ccc2c(cnn2-c2ccccc2OC)c1
inactive: [1] | [2] | [3] | [4] | [5] | [6]

CC(=O)O[C@H]1[C@@]2(O)C[C@H](C)[C@H](OC(=O)c3ccccc3)[C@@H]2[C@@H](OC(=O)CO)[C@]2(OC(C)=O)C[C@H]3C(=O)C(C)(C)C[C@@H]3[C@@]1(C)[C@H]2OC(C)=O
inactive: [1] | [2] | [3] | [4] | [5] | [6]

O=C(NCCCCCCCCNC(=O)C(Cl)Cl)C(Cl)Cl
inactive: [1] | [2] | [3] | [4] | [5] | [6]

Cc1cn2cc(C(=O)N(C)CCO)cc(NC3CCOc4cccc(C)c43)c2n1 (stereo not drawn)
inactive: [1] | [2] | [3] | [4] | [5] | [6]

CCS(=O)c1nc(-c2cccc(OCc3ccccc3)c2)cc(C(F)(F)F)n1 (stereo not drawn)
inactive: [1] | [2] | [3] | [4] | [5] | [6]

NS(=O)(=O)c1ccc(N2CCN(CC[C@@H]3OCCc4ccccc43)CC2)cc1
inactive: [1] | [2] | [3] | [4] | [5] | [6]

CC(C)n1cnc2c(-c3cnc(N)nc3)nc(N3CCOCC3)nc21
inactive: [1] | [2] | [3] | [4] | [5] | [6]

O=C(NCC1(N2CCN(c3ccccc3)CC2)CCOCC1)c1cccnc1Sc1ccccc1
inactive: [1] | [2] | [3] | [4] | [5] | [6]

Cc1ccc(N2CCN(S(=O)(=O)N3CCCCC3)CC2)c(C)c1
inactive: [1] | [2] | [3] | [4] | [5] | [6]

C=CC(=O)Nc1cccc(Nc2nc(Nc3ccc(NC4CN(CCF)C4)cc3OC)ncc2C(F)(F)F)c1
active: [4] 2.38 µM
inactive: [1] | [2] | [3] | [5] | [6]

NC(=O)C1=CC2C3C=CC2C(OC3=O)O1 (stereo not drawn)
active: [4] 15.8 µM
inactive: [1] | [2] | [3] | [5] | [6]

CC(C)c1c(O)ccc2c1CC[C@H]1C(C)(C)CCC[C@]21C
inactive: [1] | [2] | [3] | [4] | [5] | [6]

CCCN(CCc1ccsc1)C1CCc2c(O)cccc2C1 (stereo not drawn)
inactive: [1] | [2] | [3] | [4] | [5] | [6]

Cc1[nH]c2ccccc2c1CCNC(=O)c1cccs1
inactive: [1] | [2] | [3] | [5] | [6]
active: [4] 8.44 µM

CC(=O)OC1C(OC(=O)c2ccccc2)C2C(=C(C)CCC2(C)C)C23CCC(C)(C2)C(=O)CC13 (stereo not drawn)
inactive: [1] | [2] | [3] | [4] | [5] | [6]

CCNC(=O)Nc1ccc(-c2nc3c(c(N4CCOCC4C)n2)CCN(C2COC2)C3)cc1 (stereo not drawn)
inactive: [1] | [2] | [3] | [4] | [5] | [6]

O=S(=O)(Cc1ccccc1)Nc1ccc(-c2ccc3c(cnn3-c3ccc(F)cc3)c2)c(C(F)(F)F)c1
inactive: [1] | [2] | [3] | [4] | [5] | [6]

Cc1nc(C#Cc2ccnc(Cl)c2)c(C)n1-c1ccc(OC(F)(F)F)cc1
inactive: [1] | [2] | [3] | [4] | [5] | [6]

C=C(C=O)[C@]1(O)C[C@@]2(C)C(=CC1=O)C=C[C@H](OC(=O)/C=C/C=C/[C@H](C)CC)[C@@H]2C
inactive: [1] | [2] | [3] | [4] | [5] | [6]

C=C1CC[C@@H]2[C@](C)(CO)[C@H](O)CC[C@@]2(C)[C@@H]1CC(=O)C1=CCOC1=O
inactive: [1] | [2] | [3] | [4] | [5] | [6]

COc1cc(N2CCOCC2)ccc1NC(=O)c1csc(-c2cccnc2)n1
inactive: [1] | [2] | [3] | [5] | [6]
active: [4] 2.38 µM

COC(=O)CC(O)CC(O)/C=C/c1c(C)ccc2c1C(OC(C)=O)CC(C)C2 (stereo not drawn)
inactive: [1] | [2] | [3] | [4] | [5] | [6]

O=c1cc(N2CCOCC2)nc2c3ccccc3ccn12
inactive: [1] | [2] | [3] | [4] | [5] | [6]

CC(=O)c1ccc2c(c1)[C@H](NC(=O)c1ccc(F)c(Cl)c1)[C@H](O)C(C)(C)O2
inactive: [1] | [2] | [3] | [4] | [5] | [6]

C/C=C(\C)C(=O)OC1C(C)C2(O)C(C=C(CO)CC3(O)C(=O)C(C)=CC32)C2C(C)(C)C12OC(=O)C(C)C (stereo not drawn)
inactive: [1] | [2] | [3] | [4] | [5] | [6]

CCOc1cc(C(C)(C)C)ccc1C1=N[C@@](C)(c2ccc(Cl)cc2)[C@@](C)(c2ccc(Cl)cc2)N1C(=O)N1CCN(CC(=O)N2CCOCC2)CC1
inactive: [1] | [2] | [3] | [4] | [5] | [6]

C=C1C(=O)O[C@@H]2C[C@@]3(C)CCCC(=C)[C@]3(O)C[C@H]12
inactive: [1] | [2] | [3] | [4] | [5] | [6]

Fc1ccc(-n2cc(CCCCN3CCC4(CC3)OCc3ccccc34)c3ccccc32)cc1
inactive: [1] | [2] | [3] | [4] | [5] | [6]

C#CCCCn1cc(-c2cccc3c2N[C@H](C)CC(=O)N3)cn1
inactive: [1] | [2] | [3] | [4] | [5] | [6]

O=C(Nc1ccc(C(O)(C(F)(F)F)C(F)(F)F)cc1)c1ccc(C(F)(F)F)cc1
inactive: [1] | [2] | [3] | [4] | [5] | [6]

CC(C)C[C@@H](N)C(=O)N[C@H]1C(=O)N[C@@H](CC(N)=O)C(=O)N[C@H]2C(=O)N[C@H]3C(=O)N[C@H](C(=O)N[C@H](C(=O)O)c4cc(O)cc(O)c4-c4cc3ccc4O)[C@H](O)c3ccc(c(Cl)c3)Oc3cc2cc(c3O[C@@H]2O[C@H](CO)[C@@H](O)[C@H](O)[C@H]2O[C@H]2C[C@](C)(N)[C@H](O)[C@H](C)O2)Oc2ccc(cc2Cl)[C@H]1O
inactive: [1] | [2] | [3] | [4] | [5] | [6]

O=S(=O)(NCc1cccc2ccccc12)c1cc(Cl)c(Oc2cccc(N3CCNCC3)c2)s1
inactive: [1] | [2] | [3] | [4] | [5] | [6]

O=C(O)C1=CO[C@@H](O[C@@H]2O[C@H](CO)[C@@H](O)[C@H](O)[C@H]2O)[C@@H]2C(CO)=CC[C@H]12
inactive: [1] | [2] | [3] | [4] | [5] | [6]

C=C1C(=O)O[C@@H]2[C@H]1CCC(C)=C(CCC(=O)O)[C@@]2(C)O
inactive: [1] | [2] | [3] | [4] | [5] | [6]

CC(=O)N1CCN(CCOc2ccc(C3CCN(C4=Nn5c(nnc5C(F)(F)F)CC4)CC3)cc2)CC1
inactive: [1] | [2] | [3] | [4] | [5] | [6]

COC(=O)C(Cc1ccc(OCCn2c(=O)sc3cc(C(=O)c4ccccc4)ccc32)cc1)C(=O)OC
inactive: [1] | [2] | [3] | [4] | [5] | [6]
